Unmarked numbers belong to inactive results. Records with an inconclusive call do not appear. A call without a number means that no potency is given here. The source made the active and inactive calls. Unless noted, calls follow the shape of the dose curve; as a rule, active = well fitted curve in the direction sought with a large enough effect in the repeat runs; inconclusive = weak or mixed curves; inactive = no such curve, though single readings can be large; an effect the other way counts as inactive or inconclusive.
Assays:
[1] = molecular target: Thyrotropin receptor (Homo sapiens) (UniProt P16473); test: qHTS assay to identify small molecule agonists of the thyroid stimulating hormone receptor (TSHR) signaling pathway (AID 1224843; calls by dose curve; also: nearly all actives have a fitted effect of over 45% in size)
Outline: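 Using 15 concentrations per compound in triplicate, cAMP production was monitored in TSHR-HEK293 cells after 30 min compound incubation at RT; HTRF reagents followed, with fluorescence intensity recorded after 1 h.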

[2] = qHTS assay to identify small molecule agonists of the hypoxia (HIF-1) signaling pathway - cell viability counter screen (AID 1224844; calls by dose curve; also: nearly all actives have a fitted effect of over 50% in size)
Outline: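 Same wells as the HIF-1 reporter screen; ME-180 cells carrying HRE-bla, 17 hr treatment at 37C; CellTiter-Glo luminescence read after 30 min at room temperature.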

[3] = qHTS assay to identify small molecule agonists of H2AX (AID 1224845; active = well fitted activation curve with a large enough effect in the signal ratio in the repeat runs, not every such curve was filed as active; the % refers to the signal ratio)
Outline: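 Wild-type CHO-K1 cells plated overnight, then exposed 3 hr at 37C to compounds at 15 concentrations (0.76% DMSO). Lysed, then HTRF anti-pH2AX(S139)-cryptate/anti-H2AX-d2 detection after 24 hr at room temperature; emissions 665 and 620 nm.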

[4] = qHTS assay to identify small molecule agonists of the hypoxia (HIF-1) signaling pathway (AID 1224846; active = well fitted activation curve with a large enough effect in the signal ratio in the repeat runs, not every such curve was filed as active; the % refers to the signal ratio)
Outline: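 In ME-180 cells bearing an HRE-bla construct, 17 h treatment with DMSO-dissolved compounds at 37C was followed by CCF4-AM loading to quantify reporter induction.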

[5] = qHTS assay to identify small molecule agonists of H2AX - cell viability counter screen (AID 1224847; calls by dose curve; also: nearly all actives have a fitted effect of over 30% in size; also: potency is read from the fitted curve at half-maximal effect)
Outline: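 Cells plated first: CHO-K1, 1000 per well in 10% FBS medium, incubated overnight at 37C. Then 15-point compound titration added (final DMSO 0.76%) for 3 hr. Finally CellTiter-Glo added and luminescence read.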

[6] = qHTS assay to identify small molecule antagonists of the estrogen related receptor (ERR) signaling pathway from Tox21 library (AID 1224848); also: nearly all actives have a fitted effect of over 50% in size; also: potency is read from the fitted curve at half-maximal effect
Outline: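 Tox21 10K compounds in DMSO tested for ERR pathway antagonism in NTP's ERR cell line; 18 h, 37 C exposure; ONE-Glo luminescence.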

[7] = qHTS assay to identify small molecule agonists of the estrogen related receptor (ERR) signaling pathway from Tox21 library (AID 1224849; calls by dose curve; also: nearly all actives have a fitted effect of over 15% in size); details: ERR reporter cell line, ONE-Glo luciferase, 18 h; at 92.4 µM (top of the series) unless noted
Outline: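 Reporter cells (ERR, NTP source) treated with Tox21 10K compounds 18 h, 37 C. Readout: ONE-Glo luminescence, 30 min RT.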

[8] = qHTS RealTime-Glo MT Cell Viability Assay in HepG2 cells - 24 hour (AID 1224867); also: nearly all actives have a fitted effect of over 50% in size
Outline: (§1)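 HepG2 cells were seeded at 600 cells/well together with NanoLuc luciferase and a cell-permeant prosubstrate, preincubated 5 h at 37 C/5% CO2, then pin-dosed with compounds in DMSO. Nonlytic luminescence from viable cells was read at each time point.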

[9] = qHTS RealTime-Glo MT Cell Viability Assay in HEK293 cells - 32 hour (AID 1224868); also: top concentration of the series differs between compounds; nearly all actives have a fitted effect of over 50% in size
Outline: (§2)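 HEK293 cells were seeded at 600 cells/well together with NanoLuc luciferase and cell-permeant prosubstrate, preincubated 5 h at 37 C/5% CO2, then given compound in DMSO by pintool. Luminescence from viable-cell prosubstrate reduction was read repeatedly over 40 h.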

[10] = A CellTox Green Cytotoxicity Assay to monitor cytotoxicity in HEK293 cells - 0 hour (AID 1224869); also: nearly all actives have a fitted effect of over 50% in size
Outline: (§3)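 Homogeneous no-lysis format: HEK293 cell suspension mixed with CellTox Green reagent, seeded, incubated 5 h at 37 C/5% CO2, then dosed by pintool with compound in DMSO.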

[11] = A CellTox Green Cytotoxicity Assay to monitor cytotoxicity in HEK293 cells - 40 hour (AID 1224871); also: nearly all actives have a fitted effect of over 45% in size
Outline: as §3

[12] = qHTS RealTime-Glo MT Cell Viability Assay in HEK293 cells - 16 hour (AID 1224872)
Outline: as §2

[13] = qHTS RealTime-Glo MT Cell Viability Assay in HepG2 cells - 8 hour (AID 1224873); also: nearly all actives have a fitted effect of over 55% in size
Outline: (§4)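 HepG2 cells mixed with RealTime-Glo MT reagents (NanoLuc plus cell-permeant prosubstrate) were seeded at 600 cells/well, incubated 5 h at 37 C/5% CO2, then pinned with compounds in DMSO; nonlytic luminescence tracked viability during 40 h treatment.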

[14] = qHTS RealTime-Glo MT Cell Viability Assay in HEK293 cells - 40 hour (AID 1224874); details: RealTime-Glo luminescence; max response: stronger effect = lower value; also: nearly all actives have a fitted effect of over 50% in size
Outline: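 Measured as luminescence from the same continuously cultured HEK293 wells at successive time points (0, 8, 16, 24, 32, 40 h) after compound addition. Reagent present from seeding; dosing at 5 h; incubation 37 C.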

[15] = A CellTox Green Cytotoxicity Assay to monitor cytotoxicity in HEK293 cells - 24 hour (AID 1224875); also: nearly all actives have a fitted effect of over 45% in size
Outline: as §3

[16] = A CellTox Green Cytotoxicity Assay to monitor cytotoxicity in HepG2 cells - 16 hour (AID 1224876); also: nearly all actives have a fitted effect of over 45% in size
Outline: (§5)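 Fluorescent DNA-binding dye, 600 HepG2 cells/well, 5 h preincubation then compound in DMSO; same plates read at 0–40 h, 37 C.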

[17] = A CellTox Green Cytotoxicity Assay to monitor cytotoxicity in HepG2 cells - 24 hour (AID 1224878); also: nearly all actives have a fitted effect of over 45% in size
Outline: as §5

[18] = A CellTox Green Cytotoxicity Assay to monitor cytotoxicity in HepG2 cells - 40 hour (AID 1224879); also: nearly all actives have a fitted effect of over 40% in size
Outline: as §5

[19] = qHTS RealTime-Glo MT Cell Viability Assay in HepG2 cells - 40 hour (AID 1224870); also: nearly all actives have a fitted effect of over 50% in size
Outline: as §4

[20] = qHTS RealTime-Glo MT Cell Viability Assay in HepG2 cells - 32 hour (AID 1224877); also: nearly all actives have a fitted effect of over 55% in size
Outline: as §1

Thyrotropin receptor (Homo sapiens), sequence (P16473 whole entry, looked up): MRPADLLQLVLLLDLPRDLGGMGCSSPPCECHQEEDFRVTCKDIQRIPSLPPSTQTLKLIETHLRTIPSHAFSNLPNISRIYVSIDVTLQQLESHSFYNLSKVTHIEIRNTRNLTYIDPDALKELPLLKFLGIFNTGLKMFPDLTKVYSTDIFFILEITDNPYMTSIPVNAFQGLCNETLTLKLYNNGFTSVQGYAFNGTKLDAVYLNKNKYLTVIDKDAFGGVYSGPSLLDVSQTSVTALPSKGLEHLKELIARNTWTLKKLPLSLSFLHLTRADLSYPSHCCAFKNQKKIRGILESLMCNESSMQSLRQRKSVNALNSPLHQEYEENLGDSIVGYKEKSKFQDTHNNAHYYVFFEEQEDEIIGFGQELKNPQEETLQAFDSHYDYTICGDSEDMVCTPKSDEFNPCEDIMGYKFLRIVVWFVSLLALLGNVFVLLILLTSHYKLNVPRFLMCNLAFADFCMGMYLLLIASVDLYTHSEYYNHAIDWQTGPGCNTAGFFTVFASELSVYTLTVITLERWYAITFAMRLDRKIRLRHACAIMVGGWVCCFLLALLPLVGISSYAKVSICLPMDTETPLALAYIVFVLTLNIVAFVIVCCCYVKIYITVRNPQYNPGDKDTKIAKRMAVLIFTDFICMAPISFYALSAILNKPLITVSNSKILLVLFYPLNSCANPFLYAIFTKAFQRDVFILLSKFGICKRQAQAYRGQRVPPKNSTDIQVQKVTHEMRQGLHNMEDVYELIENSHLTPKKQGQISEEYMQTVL

Row | Structure (SMILES) | Potency [1] | Potency [2] | Potency [3] | outcome [4] | Potency [5] | Potency [6] | activity change, positive = activation [7] | Potency [8] | Potency [9] | Potency [10] | Potency [11] | Potency [12] | Potency [13] | max response [14] | Potency [15] | Potency [16] | Potency [17] | Potency [18] | Potency [19] | Potency [20]
1 | ClC=C(Cl)Cl | inactive | inactive | inactive | inactive | inactive | inactive | -0.0629% | inactive | inactive | inactive | inactive | inactive | inactive | 18.6% | inactive | inactive | inactive | inactive | – | –
2 | CC(=O)[C@H]1CC[C@H]2[C@@H]3CC[C@H]4C[C@](C)(O)CC[C@]4(C)[C@H]3CC[C@]12C | inactive | inactive | inactive | inactive | inactive | inactive | 9.6% [at 42.5 µM] | inactive | inactive | inactive | inactive | inactive | inactive | -9.18% | – | inactive | inactive | inactive | inactive | inactive
3 | Cl/C=C\Cl | inactive | inactive | inactive | inactive | inactive | – | – | inactive | inactive | inactive | inactive | inactive | inactive | 0.558% | inactive | inactive | inactive | inactive | inactive | inactive
4 | CC1C(=O)C[C@]2(C(C)C)C[C@H]12 (stereo partly specified) | inactive | inactive | inactive | inactive | inactive | – | – | inactive | inactive | inactive | inactive | inactive | inactive | 9.37% | inactive | inactive | inactive | inactive | inactive | inactive
5 | N#Cc1cc(I)c(O)c(I)c1 | inactive | inactive | inactive | inactive | 28.4 µM (active) | 24.3 µM (active) | -66.8% | inactive | – | inactive | inactive | – | inactive | – | inactive | inactive | inactive | inactive | – | inactive
6 | CC1Sc2c(C(=O)O)c(=O)c3cc(F)c(N4CCNCC4)cc3n21 (stereo unspecified) | inactive | inactive | inactive | inactive | inactive | inactive | 11.7% [at 42.5 µM] | inactive | inactive | inactive | inactive | inactive | inactive | 1.01% | inactive | inactive | inactive | inactive | inactive | inactive
7 | Clc1cc(Cl)c(Cl)c(Cl)c1 | inactive | inactive | inactive | inactive | inactive | – | – | inactive | inactive | inactive | inactive | inactive | inactive | -4.38% | inactive | inactive | inactive | inactive | inactive | inactive
8 | CCCCCC[N+](=O)[O-] | inactive | inactive | inactive | inactive | inactive | – | – | inactive | inactive | inactive | inactive | inactive | inactive | 4.3% | inactive | inactive | inactive | inactive | inactive | inactive
9 | N#Cc1ccc(Cl)cc1 | inactive | inactive | inactive | inactive | inactive | inactive | 0.802% | inactive | inactive | inactive | inactive | inactive | inactive | 2.27% | inactive | inactive | inactive | inactive | inactive | inactive
10 | C=C(C#N)CCC#N | inactive | inactive | inactive | inactive | inactive | inactive | 0.822% | inactive | inactive | inactive | inactive | inactive | inactive | 5.63% | inactive | inactive | inactive | inactive | inactive | inactive
11 | O=C(O)COc1ccc(Cl)cc1 | inactive | inactive | inactive | inactive | inactive | inactive | 1.55% | inactive | inactive | inactive | inactive | inactive | inactive | 0.692% | inactive | inactive | inactive | inactive | inactive | inactive
12 | CCCCCCCCCCOC(=O)c1ccccc1C(=O)OCCCCCCCCCC | inactive | inactive | inactive | inactive | inactive | inactive | 1.79% | inactive | inactive | inactive | inactive | inactive | inactive | 0.334% | inactive | inactive | inactive | inactive | inactive | inactive
13 | CC(C)=CCOc1c2occc2cc2ccc(=O)oc12 | inactive | inactive | inactive | inactive | inactive | inactive | -9.71% [at 42.5 µM] | – | inactive | inactive | inactive | inactive | – | -18% | inactive | inactive | inactive | inactive | inactive | inactive
14 | CN1C(=O)NC(=O)C(C)(C2=CCCCC2)C1=O (stereo unspecified) | inactive | inactive | inactive | inactive | inactive | – | – | inactive | inactive | inactive | inactive | inactive | inactive | 11.8% | inactive | inactive | inactive | inactive | inactive | inactive
